Screens (PubChem)
INS promoter inh = TRM-6 insulin promoter activity inhibition. TRM-6 cells (human fetal islet line), insulin promoter-eGFP reporter, imaging; reporter expression induced with tamoxifen. inhibition, % at 2 µM. 130,000 tested, 0.9% active;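 active = inhibition above the mean plus 3 SD, with well images judged a real hit on visual review, cut at about 60% in these data, passing the limit was not always enough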
TbHK1 inh = T. brucei hexokinase 1 inhibition | inhibition, % at 10 µM | recombinant TbHK1, G6PDH-coupled NADH A340 | 220,000 tested, 0.11% active | AID 1430;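 active = inhibition of 50% or more in the single-dose primary screen; inactive = inhibition below 50%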
ROMK primary = modulators of human ROMK potassium channel; 130,000 tested, 2% active; Tet-inducible ROMK, thallium flux fluorescence; actives lie on both sides; AID 1918; P48048; B-score at 10 µM;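 active = signal ratio slope over the read window, or its plate-corrected B-score, at least 3 SD from the plate mean, either direction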;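 also: B-score of the F/F0 ratio slope over 7 to 12 s after thallium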
Target sequence (P48048 whole entry, looked up): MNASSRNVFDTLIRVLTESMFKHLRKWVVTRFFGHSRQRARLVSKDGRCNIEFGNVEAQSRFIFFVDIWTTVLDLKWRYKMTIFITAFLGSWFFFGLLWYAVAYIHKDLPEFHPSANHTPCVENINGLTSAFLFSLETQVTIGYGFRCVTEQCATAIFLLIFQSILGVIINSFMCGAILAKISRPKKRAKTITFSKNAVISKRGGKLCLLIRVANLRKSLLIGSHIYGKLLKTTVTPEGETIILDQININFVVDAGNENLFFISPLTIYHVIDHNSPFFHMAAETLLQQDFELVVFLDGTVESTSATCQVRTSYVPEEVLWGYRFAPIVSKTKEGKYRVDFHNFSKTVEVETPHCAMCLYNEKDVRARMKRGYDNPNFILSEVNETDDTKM
HSV replic up = increases HSV replication in cells | 220,000 tested, 0.005% active | HSV replication augmentation in cells, fold increase | maximum fold increase; in the data active = maximum fold increase above about 1.5; tested in PC3 cells
Ins promoter up = MIN6 insulin promoter up-regulation. 190,000 tested, 0.3% active. MIN6 insulin promoter-GFP reporter, high-content imaging; active compounds read high. z-score at 5 µM;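 active = z-score above 3 at 5 µM with at least 500 cells counted in the well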
Numbers without * were called inactive; i = inactive; . = not tested or not shown. The entries come from a sample that favours hits as a whole.

SMILES	INS promoter inh	TbHK1 inh	ROMK primary	HSV replic up	Ins promoter up
CCc1nc(Nc2ccc3c(c2)OCO3)c2oc3ccccc3c2n1	79*	-7	.	.	0.14
O=Cc1ccc2noc(-c3ccc(F)cc3)c2c1	-12	-15	-3.1*	i	.
CSc1nc(=O)n2cc(C)ccc2n1	8	-27	0.063	i	0.35
COc1ccc2[nH]c(=O)c(CN(c3ccc(C)c(C)c3)S(C)(=O)=O)cc2c1	.	-10	.	i	-0.25
CC1(C)Cc2c(sc3ncnc(N)c23)CO1	83*	1	0.063	i	-0.38
CC(=O)Nc1cccc(C(=O)/C=C/c2ccc(Br)cc2)c1	41	16	.	i	-0.52
CCOC(=O)c1c(NC(=O)COC(=O)c2nc(Cl)ccc2Cl)sc2c1CCC2	3	2	-0.65	i	1.5
CCCCOc1ccc(Nc2cc(Cl)ccc2C(=O)O)cn1	.	-9	3.1*	i	-0.75
O=c1[nH]c(CN2CCN(Cc3ccc4c(c3)OCO4)CC2)nc2sc3c(c12)CCC3	.	.	.	.	3.5*
Cc1cccnc1NC(=O)Cn1nc(-c2ccccc2)oc1=S	30	3	-0.17	i	0.04
CC1(C)CC(Cc2nc(=S)[nH][nH]2)C(=O)O1 (stereo not given)	25	-3	0.032	i	-0.97
CC(C)(CN1CCCCC1)NS(=O)(=O)c1ccc(Cl)cc1	6	1	-0.48	i	-0.77
CCn1c(CC(=O)Nc2ccc(C)cc2)n[nH]c1=S	38	-1	0.013	i	-0.38
CCN(CC)c1ccc(NC(=O)CN2CCN(S(=O)(=O)c3cc(Cl)ccc3OC)CC2)cc1	-3	-10	-1.9	i	-0.35
O=C(O)Cc1ccc(O)c(O)c1	.	-2	.	i	0.08
COc1ccc(CN(CC2CCC(C(=O)O)CC2)C(=S)Nc2cccc(C)c2)cc1 (stereo not given)	.	-8	0.23	i	3.6*
Cc1c(C)n(CC(O)CNc2ccccc2)c2ccccc12 (stereo not given)	-90	2	0.045	i	.
Cc1ccc(N2CCN(S(=O)(=O)N3CCCCC3)CC2)cc1Cl	70*	27	0.16	i	0.38
Cc1nnc(SCC(=O)c2ccc(Br)cc2)s1	79*	0	0.13	i	0.34
CC1=NN(c2ccccc2)C(=O)/C1=C/N(C)C	.	-14	.	i	-0.28
Cc1cccc(Sc2nc(-c3ccccc3)ncc2C(=O)O)c1	.	-11	1.4	i	0.05
Cc1ccc(C2(CCNCc3ccc(N(C)C)cc3)CCOC(C(C)C)C2)cc1 (stereo not given)	.	1	-1	i	-2.5
CCCCOc1ccc(C(=O)C(CN2CCOCC2)c2ccccc2)cc1 (stereo not given)	78*	-12	.	i	.
COCCNC(=O)c1ccc(NS(C)(=O)=O)cc1	3	6	1.6	i	1.1
CC(=O)Nc1cccc(/C(C)=N/NC(=O)c2ccc3c(c2)OCO3)c1	.	-5	-0.02	i	-0.78
SMILES	INS promoter inh	TbHK1 inh	ROMK primary	HSV replic up	Ins promoter up
O=C(CN1CCN(c2ccccc2)CC1)Nc1ccccc1C(F)(F)F	88*	-2	.	i	0.59
COc1ccc(NC(=O)c2[nH]c(C)c(C(C)=O)c2C)cc1Cl	3	-11	1.2	i	3.8*
CCN(CC)c1ccc(N=Cc2ccc(N(CC)CC)cc2O)cc1	43	-8	.	i	2.9
Cc1cccc2cc3c(N)c(C(=O)Nc4ccc(N5CCOCC5)cc4)sc3nc12	-27	-22	.	i	-0.2
CC(C)(C)NC(=O)NC(=O)CN1CCN(c2ncc(C(F)(F)F)cc2Cl)CC1	68*	-7	-0.34	i	0.23
Cc1ccc(C(=O)NNC2CC(=O)N(c3ccc4c(c3)OCCO4)C2=O)cc1 (stereo not given)	85*	9	-0.96	i	.
O=C(OCC(=O)N1CCN(C(=O)c2ccco2)CC1)c1ccccc1OCc1ccccc1	-27	-2	-0.17	i	12*
CCOc1ccc(CN(C(=O)c2oc3cc(C)ccc3c2C)C2CCS(=O)(=O)C2)cc1 (stereo not given)	66*	-8	-0.72	i	0.43
C/C(=N\N1CCN(C)CC1)c1ccc(OC(F)F)cc1	75*	3	0.23	i	0.05
Cc1ccc(-c2csc(NC(=O)C3=NN(c4ccccc4)C(=O)CC3)n2)cc1	-23	-16	0.041	i	-1.1
Cc1ccc(NCc2ccc(O)c3ncccc23)cc1C	79*	-5	.	i	0.09
COc1ccc(C(=O)c2sc(NC(C)C)nc2N)cc1OC	14	-18	-4.2*	i	0.88
Cc1ccc2c(C)nc(/N=C(\N)NC(=O)N3c4ccccc4Sc4ccccc43)nc2c1	80*	-13	1.4	i	-0.9
O=C(CSc1nccc(=O)[nH]1)Nc1ccc2c(c1)OCCO2	.	-2	0.14	i	-0.61
COC(=O)C1=C2SC(C)C(=O)N2C(N)=C(C#N)C1c1ccc(OC)c(OC)c1 (stereo not given)	82*	-10	.	i	0.79
